PubChem BioAssay AID1159580 (chemical genetic matrix, 2015)
The whole screen tested about 5,500 compounds, of which about 2,000 (36%) were called active. Another 18% or so got no clear call; they are omitted. No stated cut-off is given here; in the data, active means normalized growth mostly below about 0.91 (no sharp cut-off); inconclusive means no clear call, values can overlap the other calls; inactive means mostly above about 0.92. The list shows a part of the results.

Assay: chemical genetic growth profiling, strain panel (AID 1159580);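 further: tested at 20 µM; growth read once vehicle control cultures reached saturation at 30 °C; 1 = growth at the plate median or of vehicle wells; lower values mean less growth of the strain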
Details: S. cerevisiae deletion strains, growth OD
[1] = locus YGR078C, strain PAC10, hits give low values
[2] = locus YJR075W, strain HOC1, hits give low values
[3] = locus YMR307W, strain GAS1, hits give low values
[4] = locus YNL153C, strain GIM3, hits give low values

Measured: normalized growth

COc1cc2c(cc1OC)[C@@H](c1ccccc1)CN(C)CC2
inactive: locus YAL040C, strain CLN3, hits give low values 1 | locus YCL061C, strain MRC1 (second series), hits give low values 1.01 | locus YDR363W, strain ESC2, hits give low values 1.01 | locus YER002W, strain NOP16, hits give low values 1 | [1] 1.01 | [2] 1.01 | locus YMR263W, strain SAP30, hits give low values 1.01 | [3] 1.01 | locus YNL128W, strain TEP1, hits give low values 1.01 | [4] 1.04 | locus YNL175C, strain NOP13, hits give low values 1 | locus YNL197C, strain WHI3, hits give low values 1 | locus YNL224C, strain SQS1, hits give low values 1 | locus YNL322C, strain KRE1, hits give low values 1.01 | locus YOR083W, strain WHI5 (second series), hits give low values 1.02 | locus YPL055C, strain LGE1, hits give low values 0.995 | locus YPL241C, strain CIN2, hits give low values 1.01

COc1ccccc1/C=C\C(=O)O
inactive: locus YAL013W, strain DEP1, hits give low values 1.02 | locus YAL021C, strain ccr4, hits give low values 1.01 | locus YAL026C, strain drs2, hits give low values 1.01 | locus YAL030W, strain snc1, hits give low values 0.988 | locus YBL061C, strain skt5, hits give low values 1 | locus YBR009C, strain hhf1, hits give low values 1 | locus YBR021W, strain FUR4, hits give low values 1.02 | locus YBR023C, strain chs3, hits give low values 1.01 | locus YBR171W, strain sec66, hits give low values 0.996 | locus YBR229C, strain ROT2, hits give low values 1.02 | locus YBR231C, strain swc5, hits give low values 1.02 | locus YBR279W, strain paf1, hits give low values 1 | locus YCL011C, strain gbp2, hits give low values 0.99 | locus YCL016C, strain dcc1, hits give low values 1.01 | locus YCL029C, strain bik1, hits give low values 1.02 | locus YCL061C, strain MRC1, hits give low values 0.993 | locus YCL069W, strain vba3, hits give low values 0.996 | locus YCR088W, strain abp1, hits give low values 0.996 | locus YDL005C, strain med2, hits give low values 1 | locus YDL035C, strain GPR1, hits give low values 1.08 | locus YDL040C, strain nat1, hits give low values 0.994 | locus YDL074C, strain BRE1, hits give low values 1.19 | locus YDL101C, strain DUN1, hits give low values 1.01 | locus YDL185W, strain tfp1, hits give low values 0.971 | locus YDL192W, strain arf1, hits give low values 1.04 | locus YDR001C, strain nth1, hits give low values 0.991 | locus YDR069C, strain doa4, hits give low values 1.03 | locus YDR101C, strain arx1, hits give low values 1.01 | locus YDR137W, strain rgp1, hits give low values 0.955 | locus YDR159W, strain sac3, hits give low values 1.03 | locus YDR162C, strain NBP2, hits give low values 1.05 | locus YDR195W, strain ref2 1.07 | locus YDR297W, strain sur2, hits give low values 0.994 | locus YDR318W, strain mcm21, hits give low values 1.04 | locus YDR334W, strain swr1, hits give low values 1.01 | locus YDR335W, strain msn5, hits give low values 1 | locus YDR388W, hits give low values 1 | locus YDR392W, strain spt3, hits give low values 0.793 | locus YDR502C, strain sam2, hits give low values 1.03 | locus YEL003W, strain gim4, hits give low values 0.996 | locus YEL037C, strain rad23, hits give low values 1 | locus YEL061C, strain CIN8 (second series), hits give low values 0.992 | locus YER015W, strain faa2, hits give low values 1.01 | locus YER016W, strain bim1, hits give low values 1.01 | locus YER110C, hits give low values 1.03 | locus YER111C, strain swi4, hits give low values 0.993 | locus YER155C, strain BEM2 (second series), hits give low values 0.949 | locus YER155C, strain BEM2, hits give low values 1.01 | locus YER167W, strain BCK2, hits give low values 1.01 | locus YFR010W, strain ubp6, hits give low values 1.02 | locus YGL078C, strain dbp3, hits give low values 1.02 | locus YGL086W, strain mad1, hits give low values 1.01 | locus YGL167C, strain pmr1, hits give low values 0.991 | locus YGL173C, strain kem1, hits give low values 0.998 | locus YGL227W, strain vid30, hits give low values 1 | locus YGL240W, strain doc1, hits give low values 0.981 | locus YGL248W, strain PDE1, hits give low values 1.08 | locus YGL253W, strain hxk2, hits give low values 1.01 | [1] 1.06 | locus YGR135W, strain pre9, hits give low values 1.04 | locus YGR252W, strain gcn5, hits give low values 1.15 | locus YHR013C, strain ard1, hits give low values 0.927 | locus YHR027C, strain rpn1, hits give low values 1 | locus YHR030C, strain SLT2, hits give low values 1.01 | locus YHR079C, strain IRE1 (second series), hits give low values 1.03 | locus YHR094C, strain hxt1, hits give low values 0.998 | locus YHR129C, strain ARP1, hits give low values 1.03 | locus YHR142W, strain chs7, hits give low values 0.971 | locus YHR200W, strain rpn10, hits give low values 1.01 | locus YIL066C, strain RNR3, hits give low values 1.03 | locus YIL073C, strain SPO22, hits give low values 1.23 | locus YIL125W, strain kgd1, hits give low values 1.01 | locus YIR030C, strain dcg1, hits give low values 1.02 | locus YJL092W, strain hpr5, hits give low values 1 | locus YJL095W, strain BCK1 (second series), hits give low values 1.02 | locus YJL095W, strain BCK1, hits give low values 1.07 | locus YJL115W, strain asf1, hits give low values 1.02 | locus YJL129C, strain trk1, hits give low values 0.989 | locus YJL134W, strain LCB3, hits give low values 1.01 | locus YJL154C, strain vps35, hits give low values 1.01 | locus YJL164C, strain tpk1, hits give low values 0.992 | locus YJL166W, strain qcr8, hits give low values 0.98 | locus YJL168C, strain set2, hits give low values 1.04 | locus YJL187C, strain SWE1 (second series), hits give low values 1.04 | locus YJL187C, strain SWE1, hits give low values 0.991 | locus YJR043C, strain POL32, hits give low values 1.05 | [2] 1.02 | locus YKL009W, strain mrt4, hits give low values 1.03 | locus YKL068W, hits give low values 1.01 | locus YKL085W, strain MDH1 (second series), hits give low values 0.99 | locus YKL085W, strain MDH1, hits give low values 0.99 | locus YKL160W, strain elf1, hits give low values 0.986 | locus YKR001C, strain vps1, hits give low values 1.07 | locus YKR026C, strain gcn3, hits give low values 1 | locus YKR091W, strain srl3, hits give low values 0.995 | locus YLL001W, strain dnm1, hits give low values 0.993 | locus YLL026W, hits give low values 1 | locus YLL041C, strain sdh2, hits give low values 0.999 | locus YLR027C, strain aat2, hits give low values 1.01 | locus YLR039C, strain RIC1, hits give low values 1.22 | locus YLR058C, strain SHM2, hits give low values 1.04 | locus YLR102C, strain apc9, hits give low values 1.01 | locus YLR221C, strain rsa3, hits give low values 0.988 | locus YLR258W, strain gsy2, hits give low values 0.987 | locus YLR262C, strain YPT6 (second series), hits give low values 0.932 | locus YLR268W, strain sec22, hits give low values 1.05 | locus YLR320W, strain mms22, hits give low values 0.942 | locus YLR330W, strain CHS5, hits give low values 1.03 | locus YLR342W, strain FKS1 (second series), hits give low values 1.05 | locus YLR342W, strain FKS1, hits give low values 0.996 | locus YLR357W, strain rsc2, hits give low values 1.02 | locus YLR370C, strain arc18, hits give low values 1 | locus YLR371W, strain rom2, hits give low values 1.02 | locus YLR384C, strain iki3, hits give low values 1.03 | locus YLR418C, strain cdc73, hits give low values 1.15 | locus YML016C, strain PPZ1, hits give low values 1.01 | locus YML032C, strain rad52, hits give low values 1.03 | locus YML120C, strain ndi1, hits give low values 0.994 | locus YML124C, strain tub3, hits give low values 1.02 | locus YMR058W, strain fet3, hits give low values 0.999 | locus YMR078C, strain ctf18, hits give low values 1.02 | locus YMR125W, strain sto1, hits give low values 1 | locus YMR129W, hits give low values 0.993 | locus YMR205C, strain PFK2, hits give low values 0.928 | locus YMR223W, strain ubp8, hits give low values 1.03 | locus YMR231W, strain pep5, hits give low values 1.01 | [3] 1.25 | locus YNL067W, strain RPL9B, hits give low values 1.01 | locus YNL071W, strain lat1, hits give low values 0.966 | [4] 1.06 | locus YNL209W, strain ssb2, hits give low values 1.01 | locus YNL233W, strain BNI4, hits give low values 1.08 | locus YNL248C, strain rpa49, hits give low values 1 | locus YNL250W, strain rad50, hits give low values 1.02 | locus YNL271C, strain bni1, hits give low values 1.01 | locus YNL298W, strain CLA4, hits give low values 1.03 | locus YNL307C, strain MCK1, hits give low values 1.02 | locus YNL322C, strain KRE1 (second series), hits give low values 0.999 | locus YNR049C, strain mso1, hits give low values 1 | locus YNR052C, strain pop2, hits give low values 1.03 | locus YOL006C, strain TOP1, hits give low values 1.32 | locus YOL012C, strain htz1 1.02 | locus YOL147C, strain pex11, hits give low values 1.02 | locus YOR001W, strain rrp6, hits give low values 0.979 | locus YOR061W, strain CKA2, hits give low values 1.02 | locus YOR069W, strain VPS5, hits give low values 1.02 | locus YOR070C, strain gyp1, hits give low values 1 | locus YOR080W, strain dia2, hits give low values 1.01 | locus YOR083W, strain WHI5, hits give low values 0.994 | locus YOR106W, strain vam3, hits give low values 0.995 | locus YOR136W, strain idh2, hits give low values 1.02 | locus YOR144C, strain elg1, hits give low values 1.02 | locus YOR184W, strain ser1, hits give low values 1.05 | locus YOR265W, strain rbl2, hits give low values 0.994 | locus YOR270C, strain vph1, hits give low values 0.843 | locus YOR290C, strain snf2, hits give low values 0.952 | locus YOR316C, strain cot1, hits give low values 1.01 | locus YPL051W, strain arl3, hits give low values 0.992 | locus YPL078C, strain atp4, hits give low values 0.987 | locus YPL106C, strain sse1, hits give low values 0.987 | locus YPL240C, strain hsp82, hits give low values 1 | locus YPR119W, strain clb2, hits give low values 1.02 | locus YPR141C, strain kar3, hits give low values 0.999 | locus YPR163C, strain tif3, hits give low values 1.02 | locus YPR167C, strain met16, hits give low values 1.03 | strain wtn01, hits give low values 1.03
